TPT1 inh: inhibitors of Candida albicans tRNA 2'-phosphotransferase TPT1 | recombinant caTPT1, FP RNA substrate dephosphorylation | inhibition, % at 5 µM | 0.81% of 300,000 active | AID 1962;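 active = inhibition above the mean of all tested compounds plus 3 SD, set per screening campaign, cut at about 24% in these data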;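 also: plate controls were DMSO alone for no effect and ferristatin control at 100 nM for full effect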
ZTA counter: counter-screen for EBNA-1 inhibitors: inhibitors of Epstein-Barr virus ZTA; inhibition, % at 11 µM; ZTA-DNA binding, fluorescence polarization; 0.15% of 320,000 active; P03206; in the data active = inhibition above about 33%
Rpn11 block: inhibitors of human proteasome Rpn11; inhibition, % at 20 µM; 0.59% of 360,000 active; AID 588493; human 26S proteasome, Ub4-pepOG fluorescence polarization; 20S core pre-blocked with epoxomicin; O00487;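 active = inhibition at 20 µM, scaled to each plate's controls, above about 33%, limit read from the data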
Target sequence (O00487 whole entry, looked up): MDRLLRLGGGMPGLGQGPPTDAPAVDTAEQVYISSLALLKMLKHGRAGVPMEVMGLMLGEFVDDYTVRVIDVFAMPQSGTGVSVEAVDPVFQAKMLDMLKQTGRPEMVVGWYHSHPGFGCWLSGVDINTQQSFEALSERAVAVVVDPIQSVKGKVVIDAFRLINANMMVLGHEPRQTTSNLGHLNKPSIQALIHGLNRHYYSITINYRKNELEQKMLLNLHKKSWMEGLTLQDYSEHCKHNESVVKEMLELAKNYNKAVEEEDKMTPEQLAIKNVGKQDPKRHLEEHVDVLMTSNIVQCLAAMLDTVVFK
dFosB activator: mouse delta FosB homodimer activation; 0.99% of 340,000 active; purified delta FosB, TAMRA-CDK5 oligo fluorescence polarization; percent of positive-control signal above neutral wells; activation, % at 25 µM;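 active = mean activation above about 17%, with every replicate also reaching it, limit read from the data, passing the limit was not always enough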
Target sequence (P13346 whole entry, looked up): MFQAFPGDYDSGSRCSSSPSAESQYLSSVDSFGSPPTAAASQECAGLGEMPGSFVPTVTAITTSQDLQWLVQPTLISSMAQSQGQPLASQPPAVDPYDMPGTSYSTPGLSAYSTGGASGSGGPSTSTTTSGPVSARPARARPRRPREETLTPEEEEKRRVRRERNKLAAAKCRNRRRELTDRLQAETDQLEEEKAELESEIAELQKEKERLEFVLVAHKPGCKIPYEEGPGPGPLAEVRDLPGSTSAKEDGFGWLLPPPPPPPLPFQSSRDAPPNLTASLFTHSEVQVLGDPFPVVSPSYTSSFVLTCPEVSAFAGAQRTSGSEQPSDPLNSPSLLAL
GRIN3A LBD mod: modulates the human NR3A ligand-binding domain. NR3A LBD differential scanning fluorimetry, Tm shift; 0% = protein alone, 100% = glycine-bound protein. Tm shift relative to glycine control, % at 25 µM. 2.5% of 340,000 active. AID 1259313;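 active = melting temperature shift of at least 10% of the positive control shift, at one fixed dose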
EBNA-1 inh: blocks EBNA-1 binding to DNA; EBNA-1 DNA binding, fluorescence polarization; inhibition, % at 14.8 µM; 0.34% of 300,000 active; in the data active = inhibition above about 28%
The depositor's hits bear a star; / = no result shown. Shown are actives, neighbours in structure and some others; about 4.5% of the full set was active somewhere.

SMILES	TPT1 inh	ZTA counter	Rpn11 block	dFosB activator	GRIN3A LBD mod	EBNA-1 inh
CC1CCC2(CC1)NC(=O)N(CC(=O)Nc1ccc3[nH]c(=O)[nH]c3c1)C2=O (stereo not given)	1.1	2.8	-6.9	-4.6	19.5*	8.5
CC(C)(O)C#Cc1ccc(CNC[C@H]2O[C@@H](n3cnc4c(N)ncnc43)[C@H](O)[C@@H]2O)s1	/	/	1.2	-5.5	12.7*	/
OCC1OC(n2cnc3c(NCc4ccco4)ncnc32)C(O)C1O (stereo not given)	/	/	5.8	-18.3	0.3	/
COc1ccc(/C=N/NC(=O)CCCOc2ccc(Cl)cc2Cl)cc1	5.7	11.5	-11.8	-8.3	16.1*	7.5
O=C(Nc1cccc(-n2cnnn2)c1)c1ccoc1COc1ccc(Cl)cc1	0.7	-15.4	-2.3	0.4	21.2*	10.3
CCOc1ccc(S(=O)(=O)Nc2ccccc2C(=O)N/N=C/c2c(OC)ccc3ccccc23)cc1	1.3	-1.7	5.6	0.1	22.1*	5.4
Cc1ccc(NC(=S)Nc2ccc(C(C)C)cc2)cc1S(=O)(=O)N1CCCCCC1	-1.4	3.0	-0.9	-2.0	27.6*	-7.1
Cc1cc(F)ccc1-c1cc(C(=O)NC(C)C)[nH]n1	/	/	0.8	/	/	/
Cc1onc(-c2ccccc2)c1C(=O)NC(=S)Nc1sc2c(c1C#N)CCCC2	3.3	1.9	-8.5	-17.2	10.6*	-15.3
CC(=O)Nc1cc(Cl)c(N=Cc2ccc(O)cc2O)cc1Cl	-2.0	-8.8	-1.2	0.4	0.9	2.4
CCOC(=O)c1sc(/N=C/c2ccc(O)cc2O)cc1C	3.2	4.3	24.9	2.5	14.4*	6.2
CCC1CCCCN1CCCNC(=O)C1CCC(=O)N1Cc1ccc(C)cc1 (stereo not given)	-3.1	-10.8	-1.9	16.2*	-0.5	-5.8
N#C/C(=C\c1cccs1)c1nc2ccccc2[nH]1	7.5	2.6	-0.8	-10.0	22.1*	-0.2
COc1ccc(-c2noc(=O)n2Cc2ccccc2F)cc1	-3.0	2.3	0.2	-0.7	2.5	2.7
O=C(NCCCN1CCCC1)C1CCN(C(=O)c2cc3sccc3n2Cc2ccc(F)cc2)CC1	-1.4	-4.2	0.8	10.2	11.0*	-8.6
Nc1ccc(C(=O)N/N=C\C=C\c2ccc([N+](=O)[O-])cc2)cc1	2.4	3.8	-8.3	-11.9	15.0*	-2.1
COC(=O)Cc1cc(=O)[nH]c(/N=C(\N)Nc2ccc(C)cc2C)n1	3.0	-4.7	-1.7	0.3	-0.4	-13.4
O=C(c1cc(C2CC2)nc2ccccc12)N1N=C(C(F)F)CC1(O)C(F)F (stereo not given)	-2.1	-2.9	6.4	2.4	-0.6	0.4
COc1cc(C(=O)Nc2c(C(=O)O)[nH]c3ccc(Br)cc23)cc(OC)c1OC	0.0	0.1	2.8	-16.2	10.2*	16.0
COc1ccc(NC(=O)Nc2cccc3c2O[C@H](CN(C)S(=O)(=O)c2cn(C)cn2)[C@@H](C)CN([C@H](C)CO)C3=O)cc1	/	/	-3.9	-4.2	15.5*	/
Cc1ccc(NC(=O)CNC(=O)c2ccc(OC(F)F)cc2)cc1S(=O)(=O)N1CCCCCC1	/	/	11.3	-15.3	11.9*	/
CCN(CC(=O)Nc1ccc(NC(C)=O)cc1)C(=O)c1c(C)nn(Cc2ccc(C)cc2)c1Cl	/	/	0.5	-6.7	-1.2	/
CC(=O)c1cn(CC(=O)Nc2ccccc2F)c2ccccc12	-3.5	-7.9	6.8	-1.2	-0.7	4.1
CC(C)[C@H](NC(=O)c1ccco1)C(=O)N(C)Cc1c(F)cccc1Cl	-0.6	14.7	1.0	-5.4	-1.2	-6.3
COC(=O)c1ccc(NCc2c(O)ccc(O)c2Br)cc1Cl	/	/	6.6	-5.7	32.2*	/
SMILES	TPT1 inh	ZTA counter	Rpn11 block	dFosB activator	GRIN3A LBD mod	EBNA-1 inh
O=C(CSc1n[nH]c(-c2ccccc2F)n1)NCC(=O)Nc1ccc(F)c(F)c1F	-0.5	-1.1	1.0	0.8	-2.8	-7.2
O=C(N/N=C/c1c[nH]c2ccc(Br)cc12)c1ccncc1	-0.1	4.8	4.3	-2.3	25.9*	5.5
Cc1ccc(CN2CC(C(=O)Nc3ccc(F)c([N+](=O)[O-])c3)CC2=O)cc1 (stereo not given)	0.3	-10.9	-0.4	-1.4	5.0	-16.4
CCOc1ccc2nc(N3C(=O)C(O)=C(C(=O)c4ccco4)C3c3ccco3)sc2c1 (stereo not given)	/	-4.7	9.8	-4.2	-1.0	/
O=C(Nc1cccc(F)c1)Nc1ccccn1	-3.3	6.8	-0.3	-11.3	-31.1	9.9
Cc1ccc(NC(=O)Cn2nnc(C(=O)NCc3ccc4c(c3)OCO4)c2N)cc1	0.4	-14.9	5.7	-3.7	-8.5	-6.5
COc1cc(NC(=O)c2cccc(Cl)c2)ccc1NC(=O)c1cccs1	2.4	-2.9	-1.0	-7.9	30.4*	3.8
O=C1c2ccccc2NC(c2ccc(-c3ccc(C(F)(F)F)cc3)o2)N1O (stereo not given)	/	/	8.2	2.1	23.1*	/
CCn1c(/N=C/c2ccccc2NS(=O)(=O)c2ccc(C)cc2)nc2ccccc21	-0.2	3.9	-0.9	0.8	12.6*	1.7
O=C(NN=Cc1ccc(O)cc1)c1ccccc1NS(=O)(=O)c1cccs1	/	/	2.7	-3.1	1.2	/
O=C(CCCCCN1C(=O)CCC1=O)Nc1ccc(Br)cc1F	4.9	7.2	-0.4	1.5	11.4*	-8.5
Cc1cccnc1Nc1nc(-c2ccc(O)c(O)c2)cs1	2.4	-13.2	-10.6	-4.5	27.8*	-1.3
CCN(C(=O)c1cccs1)c1nc(-c2ccc(OC)cc2)cs1	-4.0	11.2	0.2	-2.1	-3.0	-1.9
CC1(C(=O)NS(=O)(=O)c2cccs2)CCN1C(=O)C1(c2ccc(Cl)cc2)CCC1 (stereo not given)	/	/	1.9	/	/	/
C[C@@H]1CN([C@@H](C)CO)C(=O)Cc2cc(NC(=O)Nc3ccc(F)cc3)ccc2O[C@@H]1CN(C)Cc1ccc(Cl)c(Cl)c1	/	/	11.4	1.2	18.4*	/
Cc1ccc(-c2ccc3c(c2)O[C@H](CN(C)C(=O)Nc2ccc(C(F)(F)F)cc2)[C@H](C)CN([C@H](C)CO)S3(=O)=O)cc1	/	/	5.8	/	/	/
Cc1ccc2c(c1)S/C(=C\c1cccc[n+]1C)N2CCO	-0.6	-3.4	3.7	8.9	1.6	8.4
CCN(C(=O)c1ccccc1)c1ccc([N+](=O)[O-])cc1	-1.1	13.9	7.1	-2.7	-9.1	-2.4
COC(=O)c1sccc1NC(=O)Nc1ccc(OC)cc1	/	/	8.0	-6.2	5.0	/
CC(=O)Nc1cc(-c2ccccc2Cl)cn2c(-c3ccc(S(C)(=O)=O)cc3)cnc12	/	/	5.5	/	/	/
COc1cccc(/C=N/Nc2nc(Nc3ccc([N+](=O)[O-])cc3)nc(N3CCCC3)n2)c1O	-6.0	1.8	2.4	66.9*	22.8*	-17.4

From PubChem BioAssay
